# Source: PubChem
# GalR3 antagonist – blocks the human galanin receptor 3 | O60755 | inhibition, % at 3 µM | HEK293 GalR3-CNG cAMP membrane potential fluorescence; galR3 body fused to GalR1 C-terminus | AID 651719 | 0.44% of 360,000 active;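 active = inhibition above the screen-wide average plus 3 SD, cut at about 13% in these data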;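 also: forskolin and galanin both at EC90 stimulate the cells; cAMP rise reported by CNG channel membrane potential dye signal; 0% = forskolin plus galanin with DMSO and 100% = forskolin alone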
# Target sequence (O60755 1-299 limits assumed): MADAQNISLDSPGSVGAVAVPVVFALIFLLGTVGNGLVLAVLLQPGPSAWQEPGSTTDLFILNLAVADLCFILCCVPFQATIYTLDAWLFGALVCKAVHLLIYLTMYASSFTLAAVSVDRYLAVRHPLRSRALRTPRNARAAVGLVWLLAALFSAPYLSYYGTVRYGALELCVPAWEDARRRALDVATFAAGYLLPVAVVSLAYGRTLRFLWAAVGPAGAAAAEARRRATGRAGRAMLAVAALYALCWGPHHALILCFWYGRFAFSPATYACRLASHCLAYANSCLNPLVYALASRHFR
# FXN GAA850 act – frataxin GAA850 promoter activation | HEK293 lucGAA850 FXN promoter luciferase reporter, 24 h; percent of 10 µM SAHA response | 0.56% of 360,000 active | activation, % at 6 µM;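 active = activation above the average of all compounds screened plus 3 SD, cutoff fixed separately per campaign, cut at about 7.5% in these data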;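 also: 0% = DMSO wells and 100% = 10 µM SAHA wells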
# HIF act – HIF pathway transcriptional activation; U2OS HRE-luciferase reporter, luminescence; normalized: DMSO 0%, desferrioxamine 100%; activation, % at 7.5 µM (by protocol); 0.32% of 300,000 active;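 active = mean activation of at least 10% of the iron chelator positive control signal, with at least half of replicates also reaching 10%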
# Hsp70 activator – transcriptional activators of Hsp70. HeLa Hsp70 promoter luciferase reporter, luminescence; scaled: vehicle 0, proteasome-inhibitor control 100%. 0.04% of 200,000 active. activation, % at 10 µM;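 active = activation above the mean across all tested compounds plus 3 SD, cutoff set per campaign, cut at about 5.5% in these data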;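 also: 100% = MG132 at 30 µM as the positive control and 0% = DMSO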
# SMARCA2 act – activators of SMARCA2 function; MG213 cells, MMTV-luciferase reporter, dexamethasone, overnight; activation, % at 9.1 µM; 1% of 370,000 active; AID 652017; in the data active = activation above about 7.8%;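 also: 0% = vehicle wells and 100% = reference activator wells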
# SMARCA2 conf – SMARCA2 activation, confirmation screen. activation, % at 9.1 µM. MG213 cells, MMTV-luciferase with dexamethasone, luminescence, overnight; MG213 cells expressing E1A, Rb sequestered; DMSO wells 0%, reference activator 100%. shares compounds with SMARCA2 act. 30% of 3,500 active;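 active = activation above its plate's cutoff, the mean activation of tested wells plus 3 SD, cut at about 7.9% in these data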
# GAL4-VP16 Luc – activates GAL4-VP16 luciferase, flagging SMARCA2 activator hits. activation, % at 9.1 µM. HEK293 GAL4-VP16 pG5luc reporter, luciferase luminescence; scaled: DMSO wells 0%, SAHA wells 100%. shares compounds with SMARCA2 act. 41% of 3,500 active;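 active = activation above the solvent-only control well mean plus 3 SD, averaged across control plates, cut at about 5.2% in these data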
# * hit, by the source's call; x = no result shown. Shown are actives, neighbours in structure and some others; about 2.2% of the full set was active somewhere.
SMILES,GalR3 antagonist,FXN GAA850 act,HIF act,Hsp70 activator,SMARCA2 act,SMARCA2 conf,GAL4-VP16 Luc
CC1CCCC(C)N1CCCNC(=O)c1ccc2nc(N3CCCCC3)sc2c1 (stereo not given),3,4,2,x,18*,9.8*,17*
CC(Oc1ccc(Cl)cc1Cl)C(=O)NC1CCSC1=O (stereo not given),-4,-1,0,0,8.3*,1,1
C=C1C(=O)O[C@H]2C[C@]3(C)C([C@@H](OC(=O)/C(C)=C/C)[C@H]12)[C@](C)(O)CC[C@H]3O (stereo not given in full),1,1,1,x,3,x,x
O=C(CCn1nnc2ccccc21)N1CCN(Cc2ccc3c(c2)OCO3)CC1,x,x,x,x,-6,x,x
COC(=O)Nc1ccc(NC(C)=O)cc1,-3,-3,-1,0,4,x,x
CN(Cc1ccccc1)S(=O)(=O)c1cccc(C(=O)OCC2CCCCC2)c1,x,x,x,x,-2,x,x
C=CCN1[C@@H](Cc2ccccc2)COc2cccc(N3CCCC3)c2S1(=O)=O,x,x,x,x,-2,x,x
Cc1c(C)c2ccc(OCC(=O)Nc3ccccn3)cc2oc1=O,-3,-1,-1,x,12*,6,5.6*
COc1ccc(-c2cc(=O)n(-c3nc4ccccc4[nH]3)[nH]2)cc1,-5,1,1,0,8.4*,18*,3
COCCn1c(NC(=S)NC(=O)C2CC2)cc(=O)[nH]c1=O,3,-1,0,0,-1,x,x
Cc1ccc(Nc2nc(COC(=O)COc3ccc(C=O)cc3)cs2)cc1,-9,0,0,0,9.8*,8.1*,9.0*
CCOC(=O)c1sc2nc(CC(=O)OC)nc(N3CCN(c4ccc(OC)cc4)CC3)c2c1C,-1,-1,0,0,-1,x,x
COc1cc(/C=N/NC(=O)c2ccccn2)cc2c1OCO2,-6,4,1,0,17*,8.5*,8.5*
Cn1ccc(NC(=O)c2ccc(Cl)cc2)n1,-3,2,x,x,0,x,x
CCCCN(C(=O)Cc1cccs1)c1nnc(-c2cccnc2)s1,0,4,x,0,11*,7.9*,5.5*
CCCCN=C(N)NC(=O)c1ccccc1,x,x,x,x,-1,x,x
N#C/C(C(=O)NCc1ccccc1)=C1/N=C(NC(=O)c2ccco2)c2ccccc21,3,3,0,x,10*,2,3
Cc1ccccc1OCC(=O)NC1=NCCS1,-5,2,-1,0,9.0*,7,12*
Cc1cc(=O)[nH]c(NN=Cc2cc(Br)ccc2O)n1,2,-7,x,x,-5,x,x
CN[C@H]1C[C@H]2c3[nH]c4cccc(-c5ccc6c(c5)OCO6)c4c3CCN2C[C@H]1[C@H](C)O,x,x,x,x,1,x,x
Cc1ccc2c(c1)Cc1nc3ccccc3nc1-2,-5,1,-5,0,7,x,x
Cc1ccc(NC(=O)Cn2cc(C=O)c3ccccc32)cc1,-11,-2,-9,x,2,x,x
COc1ccc(NC(=O)c2cccnc2)c(OC)c1,-4,1,0,0,-1,x,x
CCc1ccc(NC(=O)c2cc(S(=O)(=O)N3CCCC3)c[nH]2)cc1,x,-1,0,x,x,x,x
COC(=O)c1cccc(N2CCCC2=O)c1,2,1,0,x,0,x,x
SMILES,GalR3 antagonist,FXN GAA850 act,HIF act,Hsp70 activator,SMARCA2 act,SMARCA2 conf,GAL4-VP16 Luc
O=C1NC(c2ccccc2Cl)=N/C1=C/c1ccco1,-4,6,4,x,18*,9.7*,8.1*
COCCNC(=O)COC(=O)/C=C/c1cnc2ccccc2n1,-7,2,0,0,12*,4,1
Cc1ccc(O)c(-c2cc(-c3ccccc3[N+](=O)[O-])[nH]n2)c1,-10,4,2,0,1,x,x
O=C1CC2(CCCCC2)CC(=O)N1CCc1ccccc1,1,1,x,x,8.0*,2,2
N#C/C(=N\Nc1ccc(F)cc1)C(=N)N1CCCCCC1,-7,4,-2,0,12*,15*,19*
Cc1ccsc1C(=O)Nc1nccs1,-10,1,1,x,9.3*,3,3
COCC1CCN(Cc2nc(-c3cccs3)no2)C1 (stereo not given),-2,6,1,0,13*,2,6.0*
COC(=O)c1ccc2nc(-c3cccc(Cl)c3)c(Cc3cccc(F)c3)n2c1,-5,x,x,x,11*,-4,2
C[C@@H](NC(=O)C[C@H]1CC[C@H]2[C@@H](COc3ccc(NC(=O)Nc4ccccc4)cc3C(=O)N2C)O1)c1ccccc1,x,x,x,x,-6,x,x
COc1ccc(-c2ccc3c(n2)CCCN3Cc2ccccc2C(F)(F)F)cc1,-3,x,x,x,8.2*,3,5.8*
CCCn1c(CC)nc([N+](=O)[O-])c1S(=O)(=O)c1ccccc1,-2,-14,2,0,10*,-12,-1
C=CCOC(=O)C1=C(C)N=c2sc(=C3C(=O)N(CC(=O)O)c4ccccc43)c(=O)n2C1c1ccc(OC)cc1 (stereo not given),x,x,x,x,-1,x,x
Cc1cccn2c(=O)c3cc(C(=O)NCCN4CCOCC4)c(=N)n(CCCN4CCOCC4)c3nc12,-8,0,1,x,-2,x,x
CCCCNC(=O)NC1CCN(CC(=O)Nc2ccc3c(c2)OCCO3)CC1,x,x,x,x,-5,x,x
CCOC(=O)C1(Cc2cccc(OC)c2)CCCN(C(=O)CCc2cccnc2)C1 (stereo not given),-5,7,8,0,9.3*,7,7.9*
COc1cc(/C=N/NC(=O)c2nc(C)cc(C)n2)ccc1O,-1,1,0,0,8.9*,2,0
CCCC(=O)Nc1nc2ccc(C(=O)OCC)cc2s1,-2,4,2,0,2,x,x
COc1ccccc1NS(=O)(=O)c1cc(NC(=O)c2[nH]c(C)c(C(C)=O)c2C)ccc1N1CCOCC1,-4,-5,0,x,9.9*,11*,6.0*
C/C(=N\N=c1/sc2ccccc2n1C)c1ccccn1,-5,2,1,0,8.1*,4,7.5*
Cc1ccc2c(c1)C1CS(=O)(=O)N(Cc3ccc(F)cc3)CN1C2 (stereo not given),x,x,x,x,-1,x,x
O=C1CCc2cc(Br)ccc2O1,-3,0,x,x,8.7*,-2,1
CC(C)CNC(=O)C1c2ccccc2Oc2ccccc21,-11,-1,-1,0,14*,-1,1
NS(=O)(=O)c1cccc(NC(=O)COC(=O)Cc2ccc(S(=O)(=O)N3CCCCC3)s2)c1,4,-1,0,0,1,x,x
